Reference: PubChem BioAssay (NCATS)
Records with an inconclusive call do not appear. The source made the active and inactive calls. Unless noted, calls follow the shape of the dose curve; as a rule, active = well fitted curve in the direction sought with a large enough effect; inconclusive = small, poorly fitted or top-dose-only effect, or another doubt; inactive = no such curve, though single readings can be large; an effect the other way counts as inactive or inconclusive.

What was measured:
[1] = AP1 Signaling Pathway (AID 357; active = well fitted curve in either direction with a large enough effect, not every such curve was filed as active;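 also: ME-180 reporter cells stimulated with EGF at its EC50 level; % is scaled to controls: 0 for no effect and ±100 for the full control effect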); details: ME-180 AP-1-bla reporter, EGF-induced, beta-lactamase ratio, 5 h; at 7.69 µM (top of the series) unless noted
Outline: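 Modulation of EGF-driven AP-1 transcription was assessed with a beta-lactamase reporter in ME-180 cells. Compound and EC50 EGF were co-incubated 5 hours at 37 °C before 2.5-hour CCF4 loading at room temperature and dual-emission reading.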

[2] = biological target: Cytochrome P450 1A2 (Homo sapiens) (UniProt P05177); assay: p450-cyp1a2 (AID 410; calls by dose curve; also: potency is read from the fitted curve at half-maximal effect;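 as to activity change, negative = inhibition: -100% = full effect of reference inhibitor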)
Outline: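 20nM CYP1A2, 100uM Luciferin-ME (=Km), 100mM KPO4; cpd 10 min RT; +NADPH regen, 60 min RT; stop/detect 20 min; luminescence. Normalized to furafylline 57 uM = full inhibition.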

[3] = NFAT Signaling Pathway (AID 444; active = well fitted curve in either direction with a large enough effect, not every such curve was filed as active;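 also: carbachol stimulus at about its EC50 of 1 µM final; % is scaled to controls: 0 for no effect and ±100 for the full control effect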); details: Jurkat NFAT-bla M1, carbachol, beta-lactamase ratio, 5 h; at 7.69 µM (top of the series) unless noted
Outline: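 Jurkat cells carrying an NFAT-driven β-lactamase reporter and co-transfected muscarinic M1 receptor were treated with compound plus carbachol (1 uM final, an EC50 level) for 5 h at 37 °C. CCF4 loading followed for 1 h at RT; 460/530 nm ratio gave %activity.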

[4] = Stat Signaling Pathway (AID 446; active = well fitted curve in either direction with a large enough effect, not every such curve was filed as active;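 also: ME-180 cervical cancer cells given 40 pM IL-6 alongside compound; SIE-controlled beta-lactamase reporter measured as 460/530 nm FRET emission ratio; % is scaled to controls: 0 for no effect and ±100 for the full control effect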); details: ME-180 SIE beta-lactamase reporter, IL-6 stimulated, 5 h; at 7.69 µM (top of the series) unless noted
Outline: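 Overnight-plated ME-180 cells bearing a STAT Inducible Element beta-lactamase reporter; 5 h co-exposure to compound and 40 pM IL-6; values normalized to 300 pM IL-6 and 125 nM JAK inhibitor controls.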

[5] = biological target: Glucocorticoid receptor (Homo sapiens) (UniProt P04150); assay: GR-GFP Redistribution (AID 450;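 active = compounds whose dose series gives a full or clear partial fitted curve of increased nuclear translocation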; also: potency is read from the fitted curve at half-maximal effect); details: U2OS GR-GFP nuclear translocation, laser cytometry, 2 h
[6] = biological target: Glucocorticoid receptor (Homo sapiens) (UniProt P04150); assay: GR-EFC Redistribution (AID 451; calls by dose curve; also: potency is read from the fitted curve at half-maximal effect); details: CHO-K1 GR-EFC translocation, beta-gal luminescence, 2 h
Outline: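 CHO-K1 cells stably expressing nuclear-localized β-gal enzyme acceptor and GR fused C-terminally to the enzyme donor fragment; ligand-driven nuclear translocation restores β-gal by complementation. Compounds titrated up to 46 uM final, 2 h at 37 °C; luminescence read.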

[7] = biological target: Mitogen-activated protein kinase 10 (Mus musculus) (UniProt Q61831); assay: JNK3 AlphaScreen Assay (AID 530; active = well fitted curve in either direction with a large enough effect, not every such curve was filed as active;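 also: kinase came from lysate of stimulated human HepG2 cells; signal reports phosphorylation of biotinylated GST-cJun 1-79 at Ser73 with 10 µM ATP; % is scaled to controls: 0 for no effect and ±100 for the full control effect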)
Outline: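 Biotinylated GST-cJun(1-79) served as substrate for JNK3 in HepG2 lysates stimulated with IL-1beta and TNF-alpha. ATP was 10 uM final, pH 7.6. Ser73 phosphorylation was quantified by AlphaScreen (680 nm excitation).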

[8] = biological target: 3',5'-cyclic-AMP phosphodiesterase 4B (Homo sapiens) (UniProt Q07343); assay: qHTS Assay for Inhibitors of PDE-IV (AID 607; active = well fitted activation curve with a large enough effect in the main read-out, with a control signal flat, not every such curve was filed as active; also: % of control where 0% means no effect)
Outline: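 Live HEK293 cells with a modified cyclic nucleotide-gated (CNG) channel report intracellular cAMP via membrane-potential dye fluorescence (ex 535/em 590 nm). Endogenous PDE-IV was targeted. Compounds were tested at up to 22.9 uM final; RO 20-1724 100 uM served as control.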

[9] = qHTS Assay for Lipid Storage Modulators (AID 1519; calls by dose curve); details: Drosophila S3 cells, BODIPY lipid droplet/cell ratio, laser cytometry, cells loaded with oleic acid
Outline: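 Cells seeded at 5,000 per well were treated with compounds over a concentration series and loaded with oleic acid (400 uM, as added). Lipid droplet fluorescence (488 nm excitation, 500-530 nm channel) was read by laser-scanning cytometry and normalized to 20 uM Triacsin C.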

[10] = biological target: Dual specificity protein kinase CLK4 (Homo sapiens) (UniProt Q9HAZ1); assay: qHTS Assay for Inhibitors of CDC-like Kinase 4 (Kinase-Glo Assay) (AID 1770); also: nearly all actives have a fitted effect of over 65% in size; also: potency is read from the fitted curve at half-maximal effect
Outline: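 Substrate mix (RS peptide 100 uM, ATP 1 uM) dispensed, compound pinned in, then Clk4 added to 25 nM final. Incubated 4.5 h at RT; Kinase-Glo reagent added, luminescence read after 5 min.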

[11] = biological target: Dual specificity protein kinase CLK4 (Homo sapiens) (UniProt Q9HAZ1); assay: qHTS Assay for Inhibitors of CDC-like Kinase 4 (ADP-Glo Assay) (AID 1771); also: nearly all actives have a fitted effect of over 70% in size; also: potency is read from the fitted curve at half-maximal effect
Outline: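 25 nM Clk4, 100 uM RS peptide, 1 uM ATP (final); 2 mM MgCl2, 0.5 mM EGTA, 2.5 mM DTT, 0.01% Triton X-100; 1 hr RT. ADP-Glo readout: ATP depletion 45 min, conversion/luciferase 30 min, luminescence.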

[12] = biological target: Ubiquitin carboxyl-terminal hydrolase 1 (Homo sapiens) (UniProt O94782); assay: Inhibitors of USP1/UAF1: Pilot qHTS (AID 504865);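 also: rhodamine fluorescence freed from ubiquitin-rhodamine substrate followed over time; top concentration of the series differs between compounds; % is scaled to controls: 0 for no effect and ±100 for the full control effect; nearly all actives have a fitted effect of over 35% in size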
Outline: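 In 50mM HEPES pH 7.8 containing 0.5mM EDTA, 1mM TCEP, 0.1 mg/ml BSA and 0.01% Tween-20, 1nM USP1/UAF1 is exposed to compound for 15 min, then Ub-Rho (150nM final) is added and fluorescence is read over time.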

[13] = biological target: Cytochrome P450 3A4 (Homo sapiens) (UniProt P08684); assay: qHTS Assay for Activators of Cytochrome P450 3A4 (AID 885); also: nearly all actives have a fitted effect of over 65% in size
Outline: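 Using 20nM recombinant human CYP3A4 in potassium phosphate (200mM), substrate Luciferin-PPXE at 25uM, luminescent luciferin detection followed a 60-min RT NADPH reaction; data scaled to 57 uM ketoconazole.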

[14] = qHTS Assay for Identification of Small Molecule Agonists for Hypoxia Response Element Signaling Pathway (AID 914; active = well fitted activation curve with a large enough effect in the signal ratio, with a control signal flat, not every such curve was filed as active; the % refers to the signal ratio; also: potency is read from the fitted curve at half-maximal effect); details: ME-180 (cervical carcinoma) HRE-bla reporter, beta-lactamase ratio, CoCl2, 17 h; activation: stronger effect = higher value
Outline: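 qHTS titration; ME-180 HRE-bla cells; EC50 CoCl2 co-treatment, 17 h at 37 degrees Celsius; CCF4 dye, ex 405nm, em 460nm and 530nm; %Activity from ratio; AC50.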

[15] = biological target: Dual specificity protein kinase CLK4 (Homo sapiens) (UniProt Q9HAZ1); assay: qHTS Assay for Inhibitors of CDC-like Kinase 4 (ADP-FP Assay) (AID 1795);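 also: recombinant human CLK4 phosphorylating RS repeat peptide at 1 µM ATP; % is scaled to controls: 0 for no effect and ±100 for the full control effect; nearly all actives have a fitted effect of over 60% in size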
Outline: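 Clk4 6.25 nM; RS peptide 100 uM; ATP 1 uM; 25 mM Tris pH 7.5, 10 mM MgCl2; 1 h reaction. ADP detected via antibody/orange tracer FP displacement; TG003 positive control.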

[16] = biological target: Lysosomal acid glucosylceramidase (Homo sapiens) (UniProt P04062); assay: Glucocerebrosidase-p2 (AID 348; in the data active = potency below about 10 µM; also: potency is read from the fitted curve at half-maximal effect); details: purified GBA, blue fluorogenic substrate, 40 min
Outline: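 Normal human glucocerebrosidase (0.2 nM) with blue fluorogenic substrate (80 uM final) in citrate/phosphate pH 5.9 with 10mM sodium taurocholate, 0.01% tween-20; 40 min RT, NaOH/glycine stop; fluorescence Ex 365/Em 440; AC50 from a titration from 0.6 nM upwards.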

[17] = biological target: Cytochrome P450 3A4 (Homo sapiens) (UniProt P08684); assay: qHTS Assay for Inhibitors and Substrates of Cytochrome P450 3A4 (AID 884); also: % is scaled to controls: 0 for no effect and ±100 for the full control effect; nearly all actives have a fitted effect of over 50% in size
Outline: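 Luminescent readout of luciferin produced by CYP3A4 (20 nM) dealkylation of Luciferin-PPXE, 25 uM (its KM). NADPH-driven reaction ran 60 min at RT after 10 min compound preincubation; data scaled to 57 uM ketoconazole as 100% inhibition.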

[18] = biological target: Cytochrome P450 2C19 (Homo sapiens) (UniProt P33261); assay: qHTS Assay for Inhibitors and Substrates of Cytochrome P450 2C19 (AID 899); also: % is scaled to controls: 0 for no effect and ±100 for the full control effect; nearly all actives have a fitted effect of over 60% in size
Outline: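 NADPH-dependent conversion of Luciferin-H EGE (10uM, at KM) by 5nM enzyme in 50mM KPO4, 60 min at 37C following 10 min compound preincubation. Stopped with luciferin detection buffer; luminescence read after 20 min.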

[19] = Confirmation and Secondary Assay for Modulators of Hemoglobin Beta Chain Splicing at IVS2 654 locus (AID 910);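 also: per-well total GFP intensity by laser scanning cytometry after 2-day treatment; % of control where 0% means no effect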
Outline: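 HeLa cells stably carrying EGFP interrupted by mutant beta-globin IVS2-654 intron (CMV-driven) were treated with compound for 2 days at 37C; corrected splicing was scored as total peak GFP intensity per well (488 nm excitation, 500-520 nm emission).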

[20] = Confirmation and Secondary Assay for Modulators of Hemoglobin Beta Chain Splicing at IVS2 705 locus (AID 930);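 also: HeLa cells stably expressing the EGFP-705 splicing reporter; GFP fluorescence per well restored by corrected splicing of the IVS2-705 intron in EGFP; % of control where 0% means no effect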
Outline: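 Secondary splice-site specificity test uses HeLa expressing CMV-driven EGFP interrupted by IVS2-705; cells were treated 2 days at 37C with 500 nM antisense PNA as positive control.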

[21] = measured here: cell count channel max response
[22] = measured here: lipid channel max response

Chain of Ubiquitin carboxyl-terminal hydrolase 1 (Homo sapiens) (O94782 whole entry, looked up): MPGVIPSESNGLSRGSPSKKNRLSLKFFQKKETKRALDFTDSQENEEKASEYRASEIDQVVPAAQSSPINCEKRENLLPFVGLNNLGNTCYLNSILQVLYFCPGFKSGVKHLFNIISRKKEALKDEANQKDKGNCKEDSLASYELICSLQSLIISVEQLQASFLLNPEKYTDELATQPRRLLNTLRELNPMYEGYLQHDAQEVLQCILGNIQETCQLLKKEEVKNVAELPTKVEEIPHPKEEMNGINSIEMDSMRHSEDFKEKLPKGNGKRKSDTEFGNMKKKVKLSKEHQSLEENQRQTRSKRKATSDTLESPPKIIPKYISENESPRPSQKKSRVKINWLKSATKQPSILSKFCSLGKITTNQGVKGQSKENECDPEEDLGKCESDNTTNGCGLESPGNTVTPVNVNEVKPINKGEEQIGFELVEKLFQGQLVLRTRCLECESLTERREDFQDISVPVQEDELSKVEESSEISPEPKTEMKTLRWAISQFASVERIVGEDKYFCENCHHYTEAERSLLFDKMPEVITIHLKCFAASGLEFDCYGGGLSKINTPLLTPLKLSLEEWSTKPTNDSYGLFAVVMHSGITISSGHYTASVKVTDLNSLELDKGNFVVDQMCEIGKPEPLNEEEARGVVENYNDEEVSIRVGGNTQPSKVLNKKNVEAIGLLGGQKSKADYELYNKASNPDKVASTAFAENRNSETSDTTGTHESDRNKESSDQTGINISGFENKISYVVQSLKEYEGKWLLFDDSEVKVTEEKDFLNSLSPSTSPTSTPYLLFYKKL
Chain of Dual specificity protein kinase CLK4 (Homo sapiens) (Q9HAZ1 whole entry, looked up): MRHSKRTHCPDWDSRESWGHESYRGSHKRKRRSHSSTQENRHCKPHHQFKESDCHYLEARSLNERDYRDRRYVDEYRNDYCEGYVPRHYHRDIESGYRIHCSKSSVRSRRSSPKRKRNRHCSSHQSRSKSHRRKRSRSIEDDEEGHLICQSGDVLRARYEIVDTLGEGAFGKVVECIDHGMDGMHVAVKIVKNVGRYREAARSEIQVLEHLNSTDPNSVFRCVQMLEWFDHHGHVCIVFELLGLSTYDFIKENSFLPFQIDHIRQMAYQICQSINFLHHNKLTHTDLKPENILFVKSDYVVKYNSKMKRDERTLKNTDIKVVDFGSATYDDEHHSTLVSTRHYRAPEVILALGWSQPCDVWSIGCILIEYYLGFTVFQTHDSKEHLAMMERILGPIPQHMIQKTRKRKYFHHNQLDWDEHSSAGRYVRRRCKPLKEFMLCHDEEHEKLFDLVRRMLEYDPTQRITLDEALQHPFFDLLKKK
Chain of Cytochrome P450 3A4 (Homo sapiens) (P08684 whole entry, looked up): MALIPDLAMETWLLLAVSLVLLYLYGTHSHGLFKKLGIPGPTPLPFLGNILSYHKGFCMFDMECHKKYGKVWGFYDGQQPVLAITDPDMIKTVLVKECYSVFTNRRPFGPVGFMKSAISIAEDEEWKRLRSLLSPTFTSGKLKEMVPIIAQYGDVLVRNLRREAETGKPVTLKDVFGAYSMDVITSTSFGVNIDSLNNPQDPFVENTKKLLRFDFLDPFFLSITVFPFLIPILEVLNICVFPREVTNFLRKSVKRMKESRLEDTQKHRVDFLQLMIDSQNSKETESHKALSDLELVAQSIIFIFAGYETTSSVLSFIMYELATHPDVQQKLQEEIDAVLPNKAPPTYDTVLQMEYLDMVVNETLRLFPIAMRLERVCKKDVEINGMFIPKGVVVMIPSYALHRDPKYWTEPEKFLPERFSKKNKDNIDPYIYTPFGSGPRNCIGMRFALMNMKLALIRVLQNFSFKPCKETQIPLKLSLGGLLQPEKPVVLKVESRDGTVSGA
Chain of Glucocorticoid receptor (Homo sapiens) (P04150 whole entry, looked up, the tested form may be a part): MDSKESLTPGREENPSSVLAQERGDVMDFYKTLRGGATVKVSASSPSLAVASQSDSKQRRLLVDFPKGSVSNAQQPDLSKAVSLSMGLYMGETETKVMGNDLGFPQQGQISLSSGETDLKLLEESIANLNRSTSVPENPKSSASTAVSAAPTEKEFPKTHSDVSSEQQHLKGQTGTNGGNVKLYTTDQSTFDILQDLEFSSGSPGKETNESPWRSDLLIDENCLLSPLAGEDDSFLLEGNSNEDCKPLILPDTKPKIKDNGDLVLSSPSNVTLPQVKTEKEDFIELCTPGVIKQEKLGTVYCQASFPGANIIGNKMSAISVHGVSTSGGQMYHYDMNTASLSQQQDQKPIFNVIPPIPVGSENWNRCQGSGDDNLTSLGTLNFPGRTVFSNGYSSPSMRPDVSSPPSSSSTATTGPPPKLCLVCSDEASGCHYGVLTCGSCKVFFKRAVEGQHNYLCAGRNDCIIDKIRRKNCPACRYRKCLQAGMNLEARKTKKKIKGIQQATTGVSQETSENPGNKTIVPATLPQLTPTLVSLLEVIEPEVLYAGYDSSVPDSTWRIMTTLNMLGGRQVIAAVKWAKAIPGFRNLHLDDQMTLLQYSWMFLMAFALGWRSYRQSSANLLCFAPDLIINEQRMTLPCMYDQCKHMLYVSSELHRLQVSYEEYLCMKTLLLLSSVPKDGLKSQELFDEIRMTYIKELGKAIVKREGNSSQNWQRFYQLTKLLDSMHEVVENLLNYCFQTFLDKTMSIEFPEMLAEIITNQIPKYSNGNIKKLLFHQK
Chain of 3',5'-cyclic-AMP phosphodiesterase 4B (Homo sapiens) (Q07343 whole entry, looked up): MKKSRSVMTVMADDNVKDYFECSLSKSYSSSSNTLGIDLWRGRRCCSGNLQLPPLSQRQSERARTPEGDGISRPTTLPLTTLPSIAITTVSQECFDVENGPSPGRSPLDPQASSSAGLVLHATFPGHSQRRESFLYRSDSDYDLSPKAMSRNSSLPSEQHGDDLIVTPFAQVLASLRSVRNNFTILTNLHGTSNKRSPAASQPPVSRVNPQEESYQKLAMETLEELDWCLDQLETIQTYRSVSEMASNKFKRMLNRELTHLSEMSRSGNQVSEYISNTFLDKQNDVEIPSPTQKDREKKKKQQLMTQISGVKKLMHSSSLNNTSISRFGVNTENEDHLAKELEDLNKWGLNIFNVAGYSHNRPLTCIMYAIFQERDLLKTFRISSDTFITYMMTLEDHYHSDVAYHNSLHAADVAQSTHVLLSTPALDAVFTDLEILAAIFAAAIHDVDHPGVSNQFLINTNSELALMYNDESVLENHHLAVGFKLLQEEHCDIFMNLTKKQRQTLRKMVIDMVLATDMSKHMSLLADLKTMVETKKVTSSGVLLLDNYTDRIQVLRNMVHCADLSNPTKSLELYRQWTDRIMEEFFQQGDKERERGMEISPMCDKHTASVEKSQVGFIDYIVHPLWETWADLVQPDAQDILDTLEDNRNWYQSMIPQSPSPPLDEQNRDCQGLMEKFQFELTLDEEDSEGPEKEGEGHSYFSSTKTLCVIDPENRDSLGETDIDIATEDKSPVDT
Chain of Cytochrome P450 1A2 (Homo sapiens) (P05177 whole entry, looked up): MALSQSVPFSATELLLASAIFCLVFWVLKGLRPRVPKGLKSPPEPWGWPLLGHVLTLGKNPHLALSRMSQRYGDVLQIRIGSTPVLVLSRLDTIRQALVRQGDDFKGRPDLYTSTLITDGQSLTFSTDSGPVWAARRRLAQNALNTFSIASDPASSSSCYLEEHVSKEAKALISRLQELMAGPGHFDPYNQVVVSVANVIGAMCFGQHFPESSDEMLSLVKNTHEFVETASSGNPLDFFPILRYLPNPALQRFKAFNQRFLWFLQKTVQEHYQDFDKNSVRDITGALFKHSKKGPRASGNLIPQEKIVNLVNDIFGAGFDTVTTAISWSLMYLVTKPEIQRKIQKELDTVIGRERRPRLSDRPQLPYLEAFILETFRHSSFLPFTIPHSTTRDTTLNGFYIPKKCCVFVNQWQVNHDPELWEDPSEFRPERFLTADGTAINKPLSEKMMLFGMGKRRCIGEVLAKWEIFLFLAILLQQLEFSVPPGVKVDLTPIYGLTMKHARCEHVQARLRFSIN
Chain of Lysosomal acid glucosylceramidase (Homo sapiens) (P04062 whole entry, looked up): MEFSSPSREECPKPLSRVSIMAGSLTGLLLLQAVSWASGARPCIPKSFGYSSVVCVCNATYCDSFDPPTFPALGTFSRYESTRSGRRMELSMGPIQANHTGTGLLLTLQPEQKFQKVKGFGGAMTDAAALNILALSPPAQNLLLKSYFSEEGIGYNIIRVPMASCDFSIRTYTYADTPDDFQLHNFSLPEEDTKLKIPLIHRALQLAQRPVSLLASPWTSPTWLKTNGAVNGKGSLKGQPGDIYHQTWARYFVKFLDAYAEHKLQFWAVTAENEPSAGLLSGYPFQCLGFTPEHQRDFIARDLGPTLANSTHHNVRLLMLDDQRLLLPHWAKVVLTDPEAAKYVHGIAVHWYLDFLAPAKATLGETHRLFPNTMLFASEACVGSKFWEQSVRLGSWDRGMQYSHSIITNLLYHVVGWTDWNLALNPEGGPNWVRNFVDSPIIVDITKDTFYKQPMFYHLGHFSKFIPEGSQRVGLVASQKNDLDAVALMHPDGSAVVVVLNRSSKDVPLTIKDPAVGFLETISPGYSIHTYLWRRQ
Chain of Cytochrome P450 2C19 (Homo sapiens) (P33261 whole entry, looked up): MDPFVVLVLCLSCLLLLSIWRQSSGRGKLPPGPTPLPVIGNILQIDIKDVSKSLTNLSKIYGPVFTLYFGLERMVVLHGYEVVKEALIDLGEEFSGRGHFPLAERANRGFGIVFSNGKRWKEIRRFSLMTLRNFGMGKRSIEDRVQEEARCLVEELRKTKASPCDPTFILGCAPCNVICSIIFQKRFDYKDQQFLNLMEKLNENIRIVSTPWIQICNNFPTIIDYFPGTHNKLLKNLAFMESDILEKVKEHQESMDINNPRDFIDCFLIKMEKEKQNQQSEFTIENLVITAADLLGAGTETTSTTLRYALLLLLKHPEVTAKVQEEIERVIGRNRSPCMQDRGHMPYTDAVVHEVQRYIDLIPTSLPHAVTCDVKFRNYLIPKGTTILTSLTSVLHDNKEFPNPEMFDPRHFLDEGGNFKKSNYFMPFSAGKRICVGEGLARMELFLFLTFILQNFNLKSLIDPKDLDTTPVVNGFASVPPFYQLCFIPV

Cc1noc(C)c1-c1nc(NC2CCNCC2)c2ccccc2n1
active: Potency [2] 5.01 µM | Potency [10] 25.1 µM | Potency [11] 28.2 µM
inactive: activity change, negative = inhibition [1] 34.4% | activity change, negative = inhibition [3] 26.2% | activity, negative = inhibition [4] 6.06% | Potency [5] > 46 µM | Potency [6] > 46 µM | Potency [7] | Potency [8] | activity change, negative = inhibition ([9]; at 57.5 µM (top of the series)) 4.9% | Potency [12]
11.4%: max response [9, 21]
12.7%: max response [9, 22]

COCCn1c(=O)c(-c2cccs2)nc2cnc(N3CCN(C)CC3)nc21
18.6%: max response [9, 21]
active: Potency [2] 15.8 µM | Potency [14] 2.51 µM
19.9%: max response [9, 22]
inactive: activity, negative = inhibition [4] 12% | Potency [5] > 9.22 µM | Potency [6] > 46 µM | Potency [7] | Potency [8] | Potency [13] | activity change, negative = inhibition ([9]; at 57.5 µM (top of the series)) 1.3% | Potency [10] | Potency [11] | Potency [15] | Potency [12]

CN1CCN(c2ncc3nc(-c4cccc(C#N)c4)c(=O)n(C[C@H]4CCCO4)c3n2)CC1
12.1%: max response [9, 22]
active: Potency [2] 15.8 µM
11.1%: max response [9, 21]
inactive: Potency [16] > 11.4 µM | activity change, negative = inhibition [1] 27.9% | activity change, negative = inhibition [3] -3.07% | activity, negative = inhibition [4] 11.4% | Potency [5] > 9.22 µM | Potency [6] > 46 µM | Potency [7] | Potency [8] | Potency [17] | Potency [18] | activity change, negative = inhibition ([9]; at 57.5 µM (top of the series)) 2.76% | Potency [10] | Potency [15] | Potency [12]

CN(C)CC/C=C1\c2ccccc2CSc2ccccc21
-19.8%: max response [9, 22]
-12.7%: max response [9, 21]
inactive: activity change, negative = inhibition [1] 28.4% [at 17.2 µM] | Potency [2] | activity, negative = inhibition [4] -0.2% [at 17.2 µM] | Potency [5] > 20.6 µM | Potency [6] > 20.6 µM | Potency [7] | Potency [8] | activity change, negative = inhibition ([9]; at 25.7 µM (top of the series)) -6.7% | Potency [12]

COc1cc2c(cc1OC)C1Cc3ccc(OC)c(OC)c3CN1CC2 (stereo not drawn)
inactive: Potency [13] | Potency [19] | outcome [20] | activity change, negative = inhibition ([9]; at 57.5 µM (top of the series)) 8.32%
12.8%: max response [9, 21]
22.2%: max response [9, 22]

NC(Cc1c[nH]c2ccccc12)C(=O)O (stereo not drawn)
inactive: Potency [13] | Potency [19] | outcome [20] | activity change, negative = inhibition ([9]; at 57.5 µM (top of the series)) 9.94%
25.9%: max response [9, 21]
44.9%: max response [9, 22]

CN1CCN(c2ncc3nc(-c4ccccc4)c(=O)n(C)c3n2)CC1
14.1%: max response [9, 21]
inactive: Potency [16] > 11.4 µM | activity change, negative = inhibition [1] 19.6% | activity change, negative = inhibition [3] 23.4% | activity, negative = inhibition [4] 20% | Potency [5] > 9.22 µM | Potency [7] | Potency [8] | activity change, negative = inhibition ([9]; at 57.5 µM (top of the series)) 4.64% | Potency [11] | Potency [15] | Potency [12]
active: Potency [2] 15.8 µM
18.5%: max response [9, 22]
